In the supplement of paper PMC8387472:
Structures can show the parent of a compound that is named as a salt. ± gives the standard deviation of the averaged measurements.

Test system: mESC LDLR-Dup GFP reporter (SpCas9 MH-deletion repair)
Assay: fraction of GFP+ cells relative to DMSO control (fold change); higher = more MH-deletion repair to in-frame LDLR (or more editing)
Conditions: 2 µM; 7 days post-transfection

With COc1ccc(CC(=O)Nc2nc3c(s2)CCc2ccccc2-3)cc1OC as the molecule, how does the “fraction of GFP+ cells” value read?
Its value is 1.51 ± 0.37.

For CN(Cc1cnc2nc(N)nc(N)c2n1)c1ccc(C(=O)N[C@@H](CCC(=O)O)C(=O)O)cc1 [Methotrexate], which “fraction of GFP+ cells” value is on record?
The value was 1.53 ± 0.28.

CCOC(=O)Nc1ccc(NCc2ccc(F)cc2)nc1N [Flupirtine maleate] was tested. Which “fraction of GFP+ cells” value did it give?
The value was 0.989 ± 0.52.

With CC(=O)c1cc([N+](=O)[O-])c(Sc2ccc(F)cc2F)s1 as the molecule, how does the “fraction of GFP+ cells” value read?
The value was 0.785 ± 0.22.

For C=CC(=O)N1C/C(=C\c2ccc([N+](=O)[O-])cc2)C(=O)/C(=C/c2ccc([N+](=O)[O-])cc2)C1, which “fraction of GFP+ cells” value is on record?
The value was 0.723 ± 0.13.

For O=C(COc1cccc2c(=O)[nH]ccc12)c1ccccc1, which “fraction of GFP+ cells” value is on record?
The value was 0.936 ± 0.095.

How did the “fraction of GFP+ cells” value turn out when COc1cc2c(c(OC)c1OC)-c1c(cc3c(c1OC)OCO3)CC(C)C(C)C2 (stereo not given) [Schisandrin B (Sch B)] was run?
Its value is 1.02 ± 0.2.

Cc1n[nH]c2ncc(C(=O)N3CCC[C@H]3c3ccc(Cl)cc3)cc12 was tested. Which “fraction of GFP+ cells” value did it give?
Its value is 1.35 ± 0.069.

For CSc1nc2cc(Cl)c(Oc3cccc(Cl)c3Cl)cc2[nH]1 [Triclabendazole], which “fraction of GFP+ cells” value is on record?
Its value is 1.67 ± 0.26.

Which “fraction of GFP+ cells” value does the source give for COc1cc2c(cc1O)CC[C@@H]1[C@@H]2CC[C@]2(C)[C@@H](O)CC[C@@H]12 [2-Methoxyestradiol (2-MeOE2)] here?
Its value is 0.441 ± 0.088.

Cn1cc(-c2ccc3c(c2)CCN3C(=O)Cc2cccc(C(F)(F)F)c2)c2c(N)ncnc21 was tested. Which “fraction of GFP+ cells” value did it give?
Its value is 0.644 ± 0.25.

How did the “fraction of GFP+ cells” value turn out when CNCc1ccc(-c2cc(-c3nc(-c4ccc(S(=O)(=O)C(C)C)cc4)cnc3N)on2)cc1 was run?
Its value is 0.301 ± 0.12.

COc1cc2ncnc(-n3nc(-c4ccccn4)nc3N)c2cc1OC was tested. Which “fraction of GFP+ cells” value did it give?
Its value is 0.973 ± 0.34.

With CCCC(CCC)C(=O)O [valproic acid] as the molecule, how does the “fraction of GFP+ cells” value read?
The value was 0.696 ± 0.13.

COc1ccc(Cn2ccc3ccc(C(=O)NO)cc32)cc1 was tested. Which “fraction of GFP+ cells” value did it give?
The value was 0.5 ± 0.072.

CCOC(=O)NCCCC(=O)NCCc1ccccc1 was tested. Which “fraction of GFP+ cells” value did it give?
The value was 0.748 ± 0.18.

For Nc1ccn(C[C@@H](CO)OCP(=O)(O)O)c(=O)n1 [Cidofovir], which “fraction of GFP+ cells” value is on record?
Its value is 1.02 ± 0.1.

CC(=O)Nc1ccc(NC(=S)NC(=O)c2ccc(C(C)(C)C)cc2)cc1 [Tenovin-1] was tested. Which “fraction of GFP+ cells” value did it give?
Its value is 0.623 ± 0.14.

Which “fraction of GFP+ cells” value does the source give for O=C(Nc1ccccc1-c1cn2c(CN3CCNCC3)csc2n1)c1cnc2ccccc2n1 here?
The value was 1.19 ± 0.68.

Which “fraction of GFP+ cells” value does the source give for O=S(=O)(c1cccc2cnccc12)N1CCCNCC1 [Fasudil (HA-1077) HCl] here?
Its value is 2.2 ± 0.25.

Which “fraction of GFP+ cells” value does the source give for N#CSc1cc(SC#N)c(N)nc1N here?
Its value is 1.23 ± 0.14.

For O=C1C[C@@H](c2ccc(O)cc2)Oc2cc(O)cc(O)c21 [Naringenin], which “fraction of GFP+ cells” value is on record?
The value was 0.997 ± 0.18.

Which “fraction of GFP+ cells” value does the source give for CC(C)OC(=O)C(C)(C)Oc1ccc(C(=O)c2ccc(Cl)cc2)cc1 [Fenofibrate] here?
Its value is 1.96 ± 0.19.

Which “fraction of GFP+ cells” value does the source give for CC(C)OC(=O)[C@H](C)N[P@](=O)(OC[C@H]1O[C@@H](n2ccc(=O)[nH]c2=O)[C@](C)(F)[C@@H]1O)Oc1ccccc1 [Sofosbuvir (PSI-7977, GS-7977)] here?
The value was 1.03 ± 0.4.

For O=[N+]([O-])c1ccc(Nc2ccccc2-c2ccccc2)c2nonc12, which “fraction of GFP+ cells” value is on record?
Its value is 0.854 ± 0.23.
